In PubChem BioAssay AID686970 (National Center for Advancing Translational Sciences (NCATS), 2013):
Out of some 360,000 compounds screened, about 6,000 (1.7%) were called active. Roughly 8% stayed inconclusive and do not appear here. The call rests on the fitted dose curve; in most records, active means well fitted cell-killing curve with a large enough effect; inconclusive means small, poorly fitted or top-dose-only effect, or effect the other way; inactive means flat fitted curve, though single readings scatter. What follows is part of a selection rich in actives, with near analogues and random picks from the rest.

Test: qHTS for induction of synthetic lethality in tumor cells producing 2HG: qHTS for the HT-1080-NT fibrosarcoma cell line;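 further: NT is the 2HG producing partner of a matched IDH1 knockdown line; nearly all actives have a fitted effect of over 55% in size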;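 on activity, negative = less viability: 0% = DMSO-treated cells and -100% = media-only wells without cells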
Settings: HT-1080-NT fibrosarcoma viability, CellTiter-Glo ATP luminescence, 48 h; series mostly up to 46.1 µM; activity, negative = less viability: at the top concentration
Method in brief: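 Toxicity toward the 2HG-producing NT line was scored as %Activity, normalised to DMSO and no-cell wells, from CellTiter-Glo luminescence after 48 hours' treatment.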
Potency means the concentration at half of the fitted maximal effect.

| Structure (SMILES) | activity, negative = less viability | Potency |
| --- | --- | --- |
| CNc1cc(-c2c(OC)cccc2OC)ncn1 | 6.96% (inactive) |  |
| O=c1c([N+](=O)[O-])cccn1Cc1ccc(F)cc1Cl |  | 14.6 µM (active) |
| O=Cc1cn(CCOc2ccc(F)cc2)c2ccccc12 | 5.53% (inactive) |  |
| CN(C)CCOCCOc1ccc(Cl)c2ccccc12 |  | 18.4 µM (active) |
| COc1ccc(S(=O)(=O)N2CCCCC2c2cc(C(=O)NCc3ccc(F)cc3)no2)cc1 (stereo unspecified) | 3.27% (inactive) |  |
| CS(=O)(=O)Nc1cccc(C2=NN(C(=O)c3cccc(F)c3)C(c3cccs3)C2)c1 (stereo unspecified) | -17.5% (inactive) |  |
| COc1ccc(CN2C(=O)C(CC(=O)NCCN3CCOCC3)CC(C(=O)N(C(C)C)C(C)C)=C2C)cc1 (stereo unspecified) | 1.88% (inactive) |  |
| COc1ccc(CN2CCC(C)(Oc3cccc(F)c3)C2)c2ccccc12 (stereo unspecified) | -21.7% (inactive) |  |
| CC1(C)OC(=O)C2=C(C[C@@H](C3CCCC3)O[C@@H]2c2ccc(Cl)cc2)O1 | -0.447% (inactive) |  |
| O=C(NCC1CCN(Cc2ccccc2Cl)CC1)Nc1cccc(Cl)c1 | -26.3% (inactive) |  |
| COc1ccc(CNC(=O)c2nnn(CC(=O)Nc3cc(C)cc(C)c3)c2N)cc1 | 1.9% (inactive) |  |
| Cc1onc(-c2ccccc2)c1-c1nnc(COC(=O)c2ccc(N(C)C)cc2)o1 | -9.65% (inactive) |  |
| Cc1cc(C)c(S(=O)(=O)NN=C2c3ccccc3[C@H]3Cc4csc[n+]4[C@@H]23)c(C)c1 | 0.106% (inactive) |  |
| CCOC(=O)/C(=N\Nc1cc(Cl)ccc1Cl)N1CCN(C)CC1 |  | 16.4 µM (active) |
| O=C1COc2ccc(S(=O)(=O)Nc3ccc(OC(F)(F)F)cc3)cc2N1 | -5.86% (inactive) |  |
| Nc1c(C(=O)NCc2ccccc2)nnn1Cc1cccc(Cl)c1 |  | 13 µM (active) |
| O=C(NCc1ccc(F)cc1F)[C@@H]1CCCN1C(=O)[C@@H]1CCCN1C(=O)c1cccc(Cl)c1 | 10.8% (inactive) |  |
| CCCNC(=O)C1(C)CCN1C(=O)C1(c2ccccc2)CC1 (stereo unspecified) | 21.2% (inactive) |  |
| CCOC(=O)/C(=N\Nc1ccccc1Cl)N(C)C1CCS(=O)(=O)C1 (stereo unspecified) | 7.09% (inactive) |  |
| COc1ccc(C(=O)Nc2ccccc2C(=O)N/N=C/c2ccc(O)c(OC)c2)cc1 |  | 5.8 µM (active) |
| C/C(=N/Nc1ccc(Cl)cc1)c1cnnc(-c2ccccc2)n1 | 12.4% (inactive) |  |
| N#Cc1c(NC(=O)C2CCCO2)sc2c1CCCCC2 (stereo unspecified) | -5.07% (inactive) |  |
| C(=C\c1ccccc1)/CSc1nnc(-c2cccnc2)n1Cc1ccco1 | 2.54% (inactive) |  |

| Structure (SMILES) | activity, negative = less viability | Potency |
| --- | --- | --- |
| COc1ccc(CC(NC(C)=O)C(=O)NC2CCN(C(=O)C3CC3)CC2)cc1OC (stereo unspecified) | 21% (inactive) |  |
| O=C(N=C1SC2CS(=O)(=O)CC2N1Cc1ccccc1)c1ccccc1 (stereo unspecified) | 2.42% (inactive) |  |
| COc1cc2nc(Cl)nc(NC3CC3)c2cc1OC | -5.51% (inactive) |  |
| CC1(C)CCSC(/C=C/c2ccccc2)=N1 |  | 23.1 µM (active) |
| C#CCOCCOCCOCCNc1nc(N2CCN(C(=O)Cn3cc(CCO)nn3)CC2)nc(N2CCN(C(=O)Cn3cc(CCCN=C(N)N)nn3)CC2)n1 | 4.19% (inactive) |  |
| Cc1ccc2nc(/C(C#N)=C\c3ccc(OC(=O)c4cccs4)cc3)[nH]c2c1 |  | 7.94 µM (active) |
| COc1cc(OC)cc(C(=O)N[C@H](C(=O)NNC(=O)c2ccc(Br)cc2)C(C)C)c1 | -0.305% (inactive) |  |
| Cc1ccc(-c2ccc(CN3C(C)C(=O)N(Cc4cn(CCC5OCCCO5)nn4)CCS3(=O)=O)cc2)cc1 (stereo unspecified) | -19.9% (inactive) |  |
| O=C(NCc1ccccc1)C1CNCC(C(=O)NCc2ccccc2)C1 (stereo unspecified) | 5.71% (inactive) |  |
| CCOC1=C2CN(S(=O)(=O)c3ccc(C)cc3)[C@H](c3cccs3)C[C@H]2[C@H]2C(=O)N(c3ccccc3)C(=O)[C@H]2C1 | 14.8% (inactive) |  |
| Cc1c2cnn(CC(=O)NCCCN3CC(C)CC(C)C3)c(=O)c2c(C)n1Cc1ccc(Cl)cc1 (stereo unspecified) |  | 23.1 µM (active) |
| CCCCn1nnnc1C(c1cccc(OC)c1OC)N1CCN(C/C=C/c2ccccc2)CC1 (stereo unspecified) | -22.9% (inactive) |  |
| O=C(NCc1ccccc1)c1ccc(S(=O)(=O)Nc2cccc(C(F)(F)F)c2)cc1 | -25.6% (inactive) |  |
| O=C(NC1CCCCCC1)c1cccnc1Sc1ccc(Cl)cc1 | -21.3% (inactive) |  |
| Oc1ccc(/C=N/N(Cc2ccccc2)c2ccccc2)cc1 |  | 20.6 µM (active) |
| Fc1ccc2[nH]c3c(N4CCN(Cc5ccc6c(c5)OCO6)CC4)ncnc3c2c1 |  | 23.1 µM (active) |
| COc1ccc(S(=O)(=O)N(C)C[C@H]2OCc3cnnn3CCCC(=O)N([C@H](C)CO)C[C@H]2C)cc1 | 15.6% (inactive) |  |
| Cn1c(=N)n(CC(O)c2cccs2)c2ccccc21 (stereo unspecified) | 0.74% (inactive) |  |
| CCOc1ccccc1NC(=O)Cn1nnc(C(=O)NCc2cccs2)c1N |  | 0.461 µM (active) |
| Cn1c(=O)c2cc(NC(=O)NCCc3cccs3)ccc2n1Cc1cccc(C(F)(F)F)c1 | 2.3% (inactive) |  |
| Cc1nc2ccccn2c(=O)c1NC(=O)c1ccc(Br)o1 | -0.505% (inactive) |  |
| O=C(Nc1cccc(F)c1)NC1CCCCCCC1 | -29.5% (inactive) |  |
| CCCOc1ccc(C(=O)CCC(=O)OC(C)C(=O)Nc2ccc(NC(C)=O)cc2)cc1 (stereo unspecified) | 4% (inactive) |  |

| Structure (SMILES) | activity, negative = less viability | Potency |
| --- | --- | --- |
| O=C(Nc1ccccc1F)c1ccc(S(=O)(=O)N2CCCCCC2)cc1 | -4.83% [at 9.24 µM] (inactive) |  |
| CCOC(=O)N1CCN(C(c2ccnc3ccccc23)c2nnnn2-c2c(C)cccc2C)CC1 (stereo unspecified) | -2.12% (inactive) |  |
| CCc1nc2c(OCc3ccccc3)cccn2c1N(C)C(=O)c1ccco1 | 21.7% (inactive) |  |
| O=C1C=C(c2ccc(Cl)cc2)C(=O)N1Nc1ccccc1 |  | 23.1 µM (active) |
| COc1cc(F)ccc1-c1cc(C(=O)NCC2CCCCC2)[nH]n1 | 28.9% (inactive) |  |
| Cc1nc(C(F)(F)F)ccc1C(=O)N1CCC1(C)C(=O)NS(=O)(=O)c1ccccc1Cl (stereo unspecified) | 23.3% (inactive) |  |
| CC(=O)OCC(C)n1c(=O)c2ccccc2n1C(C)=O (stereo unspecified) | 3.8% (inactive) |  |
| CCCCn1nnnc1C1(C)CCC(=O)N1Cc1ccc(OC)c(OC)c1 (stereo unspecified) | 18% (inactive) |  |
| O=C(CSc1nc2cccc(F)c2c(=O)n1-c1ccccc1)Nc1ccc2c(c1)CCC2 | 11.2% (inactive) |  |
| CC(=O)Nc1cccc(Nc2ccc(C#N)cc2)c1 | 3.54% (inactive) |  |
| CC1(C(=O)Nc2ccc3c(c2)OCCO3)CSCC(=O)N1CCOc1ccccc1 (stereo unspecified) | -1.2% (inactive) |  |
| CCNC(=O)C1(C)CCCN1C(=O)c1ccc(N(C)C)cc1 (stereo unspecified) | 14.3% (inactive) |  |
| CCCCc1ccc(S(=O)(=O)NC(=O)C2(C)CCN2C(=O)c2c(C)noc2C)cc1 (stereo unspecified) | 0.469% (inactive) |  |
| CC(C)C[C@H]1CN([C@@H](Cc2ccccc2)CN2CCC[C@@H]2CN2C(=O)C(=O)NC[C@@H]2Cc2ccc(O)cc2)C(=O)C(=O)N1CCc1ccccc1 | 7.9% (inactive) |  |
| O=S(=O)([N-]c1nc2ccccc2nc1-[n+]1ccc(Cc2ccccc2)cc1)c1ccc(Br)s1 |  | 14.6 µM (active) |
| COC(=O)[C@H]1C[C@H](OC(=O)NCc2ccccc2)[C@@]2(O)CN(S(=O)(=O)c3ccc(C)cc3)CC2[C@H]1C(=O)OC (stereo partly specified) | -0.355% (inactive) |  |
| O=C(CC[C@H]1O[C@@H](n2ccc(=O)[nH]c2=O)[C@H](O)[C@@H]1O)N[C@H](Cc1ccccc1)C(=O)NCc1ccco1 | 16.7% (inactive) |  |
| COCCNc1ncnc2c1ncn2[C@H]1CN(CCN2CCOCC2)C[C@@H](CO)O1 | 22.6% (inactive) |  |
| Nc1ncnc2c1ncn2[C@@H]1O[C@H](C(=O)N2CCSC2)[C@@H](O)[C@H]1O | 19.5% (inactive) |  |
| CSc1ncnc2c1ncn2CCCNCC(C)c1ccccc1 (stereo unspecified) | -0.244% (inactive) |  |
| Nc1nc2c(Br)ccc(Br)c2cc1C(=O)NCCc1ccccc1 | 0.0286% (inactive) |  |
| CC(C)c1ccc(CC(=O)N2CCC2(C)C(=O)NS(=O)(=O)c2ccc(C(C)(C)C)cc2)cc1 (stereo unspecified) | 2.38% (inactive) |  |
| COc1cccc(/C=N/Nc2cc(C)nc(-c3ccccc3O)n2)c1O |  | 8.2 µM (active) |

| Structure (SMILES) | activity, negative = less viability | Potency |
| --- | --- | --- |
| CCOC(=O)c1cc(-c2sc(NC(=O)c3ccccc3)nc2C)n(-c2ccc(Br)cc2)n1 | -3.27% (inactive) |  |
| COc1ccc(C(=O)C2CCCN(Cc3ccc4nonc4c3)C2)c(C)c1 (stereo unspecified) | -10.5% (inactive) |  |
| C=CCn1c(CC(=O)Nc2cccc(OC)c2)nnc1SCC(=O)NC1CCCCC1 | -3.92% (inactive) |  |
| CCCCCNC(=O)C(c1ccc(OC)cc1)n1c(=O)c(-c2ccccc2)nc2ccccc21 (stereo unspecified) | -20.5% (inactive) |  |
| Cc1cc(Br)cn2c(Cc3ccccc3C(F)(F)F)c(-c3ccc(Cl)cc3)nc12 | -3.92% (inactive) |  |
| Cc1cn([C@H]2C[C@H](O)[C@@H](/C=C/C(=O)NCCCc3ccccc3)O2)c(=O)[nH]c1=O | -2.92% (inactive) |  |
| CC(O)(c1cccc(F)c1)c1nc(-c2ccc3c(c2)OCO3)cs1 (stereo unspecified) | -19.6% (inactive) |  |
| CCC(CC)C(C(=O)NC1CCCC1)N1CCN(c2cc(C)nc3ccccc23)CC1 (stereo unspecified) | -28.7% (inactive) |  |
| COc1cccc(CNc2nc(C(F)(F)F)nc3ccccc23)c1 |  | 23.1 µM (active) |
| CC(=O)Nc1ccc(C=CC(=O)c2ccc([N+](=O)[O-])cc2)cc1 | 7.09% (inactive) |  |
| O=C1NC[C@H](CCCCN2C[C@H](Cc3ccc(O)cc3)N(CCc3ccccc3)C(=O)C2=O)N(CCc2ccccc2)C1=O | 3.97% (inactive) |  |
| Oc1ccc(N2CCN(C(=S)NCc3ccccc3)CC2)cc1 |  | 9.2 µM (active) |
| COc1ccc(C2CC(c3ccc([N+](=O)[O-])cc3)=NN2C(C)=O)cc1 (stereo unspecified) | -0.435% (inactive) |  |
| Cc1ccc(SCC(=O)NC(=O)NCc2ccco2)c(C)c1 | -4.84% (inactive) |  |
| Cc1ccc(Cn2c(C)c(C(=O)NCc3ccccc3C(F)(F)F)sc2=O)cc1 | 2.27% (inactive) |  |
| Cc1ccc([C@H]2N[C@]3(CCCN(Cc4ccccc4)C3=O)[C@H]3C(=O)N(Cc4ccccc4)C(=O)[C@@H]23)cc1 | -8.22% (inactive) |  |
| C[C@@H]1CN([C@@H](C)CO)C(=O)CCCn2nncc2CO[C@H]1CN(C)Cc1ccc(C(F)(F)F)cc1 | 17.2% (inactive) |  |
| COc1ccc(-c2c(-c3ccc(OC)cc3O)nc(C)nc2C(F)(F)F)cc1 | -1.91% (inactive) |  |
| CCCCCc1c(-c2ccc(OC)c(OC)c2)ncn1CCc1ccccc1OC |  | 20.6 µM (active) |
| CC1(C(=O)NS(=O)(=O)c2cccc(OC(F)F)c2)CCN1C(=O)COc1ccc(Cl)cc1 (stereo unspecified) | 20.8% (inactive) |  |
| COc1ccc(-c2cc(C)nc3nc(N)nn23)cc1 | -2.16% (inactive) |  |
| O=C(C(=O)N1CCC(c2ccccc2)CC1)c1ccccc1 | 15.2% (inactive) |  |
